Drawing on PubChem BioAssay (Tox21), this text covers Potency and outcome for 16 compounds.

Inconclusive results are not listed. Some compounds were tested as several samples or in several runs, with calls that do not always agree. Activity calls are given as the source filed them. Unless noted, calls come from the whole dose curve; as a rule, active = well fitted curve in the direction sought with a large enough effect in the repeat runs; inconclusive = weak or mixed curves; inactive = no such curve, though single readings can be large; an effect the other way counts as inactive or inconclusive.

Assay [1] can be described thus: qHTS assay to identify aromatase inhibitors - cell viability counter screen (AID 743084).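 Note: cells stimulated with testosterone during compound exposure; nearly all actives have a fitted effect of over 55% in size.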
For assay [2], the target named is Aryl hydrocarbon receptor (Homo sapiens) (UniProt P35869). In words: qHTS assay to identify small molecule that activate the aryl hydrocarbon receptor (AhR) signaling pathway (AID 743085).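 For activation: HG2L7.5c1 human HepG2 liver cells with stably integrated DRE-driven firefly reporter; series mostly up to about 70 µM.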 Note: nearly all actives have a fitted effect of over 15% in size. Note: potency is the fitted concentration of half-maximal effect. An outline of the steps: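 HepG2 cells stably carrying a 20-DRE firefly luciferase reporter (HG2L7.5c1) treated with compound for 24 hr at 37C. Luciferase read by ONE-Glo luminescence, with CellTiter-Fluor viability read first.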

Assay [3] can be described thus: qHTS assay to identify small molecule that activate the aryl hydrocarbon receptor (AhR) signaling pathway - cell viability counter screen (AID 743086). Note: series mostly up to about 70 µM; nearly all actives have a fitted effect of over 45% in size. An outline of the steps:
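HepG2-AhR-luc (HG2L7.5c1) cells, 4000/well, treated 24 h at 37 C with compound; viability measured as CellTiter-Fluor fluorescence after 30 min in the same wells as the luciferase read.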

In assay [4] the target is Peroxisome proliferator-activated receptor gamma (Homo sapiens) (UniProt P37231). In words: qHTS assay to identify small molecule agonists of the peroxisome proliferator-activated receptor gamma (PPARg) signaling pathway (AID 743094; active = well fitted activation curve with a large enough effect in the signal ratio in the repeat runs, not every such curve was filed as active; the % refers to the signal ratio). An outline of the steps: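 Reporter activation was scored by fluorescence of cleaved LiveBLAzer B/G substrate (1 h, room temperature) in PPARg-bla HEK293H cells previously treated 17 h at 37C with DMSO-dissolved compounds.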

The target is the same in assay [5]. Briefly: qHTS assay to identify small molecule antagonists of the peroxisome proliferator-activated receptor gamma (PPARg) signaling pathway (AID 743191; calls by dose curve; note: series mostly up to about 63 µM; nearly all actives have a fitted effect of over 30% in size). The method, boiled down:
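GeneBLAzer PPARg UAS-bla HEK293H cells, 5 h post-plating, exposed to compounds 17 h at 37C. LiveBLAzer B/G FRET substrate added for 1 h at room temperature; beta-lactamase reporter read by fluorescence intensity.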

A short description of assay [6]: qHTS assay to identify small molecule antagonists of the peroxisome proliferator-activated receptor gamma (PPARg) signaling pathway - cell viability counter screen (AID 743194). Note: nearly all actives have a fitted effect of over 55% in size. An outline of the steps:
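Cytotoxicity counter screen in PPARg-bla HEK293H cells, same wells as reporter assay. Compounds plus 50 nM rosiglitazone (final) for 17 h at 37 C, then viability read by CellTiter-Glo luminescence.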

Assay [7] is described as follows: qHTS assay for small molecule agonists of the antioxidant response element (ARE) signaling pathway (AID 743202; active = well fitted activation curve with a large enough effect in the signal ratio in the repeat runs, not every such curve was filed as active; the % refers to the signal ratio). The method, boiled down: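 HepG2 ARE-bla cells; 16 h treatment at 37 C; FRET-based beta-lactamase fluorescence read after 2 h substrate incubation at room temperature.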
The nature of assay [8]: qHTS assay for small molecule agonists of the antioxidant response element (ARE) signaling pathway - cell viability counter screen (AID 743203; calls by dose curve; note: nearly all actives have a fitted effect of over 55% in size). An outline of the steps: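 Viability counter screen: stably transfected ARE-bla HepG2 line, 16 hrs compound exposure at 37C/5% CO2, ATP-based CellTiter-Glo luminescence measured in the reporter wells.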
Assay [9] is described as follows: qHTS assay for small molecule activators of the heat shock response signaling pathway (AID 743210; active = well fitted activation curve with a large enough effect in the signal ratio in the repeat runs, with a control signal flat, not every such curve was filed as active; the % refers to the signal ratio;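 note: HeLa cells with beta-lactamase reporter driven by heat shock elements; series mostly up to about 63 µM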). An outline of the steps: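 Following overnight attachment, HSE-bla HeLa cells received test compounds for 5 h at 37 C; beta-lactamase activity was then detected via FRET substrate fluorescence.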
A short description of assay [10]: qHTS assay for small molecule activators of the heat shock response signaling pathway - cell viability counter screen (AID 743209). Note: nearly all actives have a fitted effect of over 50% in size. The method, boiled down:
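Viability of HSE-bla HeLa cells is measured with CellTiter-Glo in the wells already used for the reporter read. Compound exposure lasts 5 h at 37 C, and luminescence is read after 30 min at room temperature.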

Chain of Peroxisome proliferator-activated receptor gamma (Homo sapiens) (P37231 whole entry, looked up): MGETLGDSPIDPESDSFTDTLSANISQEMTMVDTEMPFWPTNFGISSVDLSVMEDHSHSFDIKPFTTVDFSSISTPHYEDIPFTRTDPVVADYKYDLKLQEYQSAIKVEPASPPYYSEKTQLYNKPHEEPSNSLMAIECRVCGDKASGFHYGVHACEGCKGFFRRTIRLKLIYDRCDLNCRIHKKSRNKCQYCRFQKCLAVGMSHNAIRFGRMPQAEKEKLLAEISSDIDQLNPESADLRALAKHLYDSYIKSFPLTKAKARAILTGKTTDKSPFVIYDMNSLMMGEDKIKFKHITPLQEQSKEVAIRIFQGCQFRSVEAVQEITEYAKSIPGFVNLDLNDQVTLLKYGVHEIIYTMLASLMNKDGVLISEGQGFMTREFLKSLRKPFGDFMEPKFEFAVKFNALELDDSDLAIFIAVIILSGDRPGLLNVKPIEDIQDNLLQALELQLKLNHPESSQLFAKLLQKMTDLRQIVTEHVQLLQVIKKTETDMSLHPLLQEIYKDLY
Chain of Aryl hydrocarbon receptor (Homo sapiens) (P35869 whole entry, looked up): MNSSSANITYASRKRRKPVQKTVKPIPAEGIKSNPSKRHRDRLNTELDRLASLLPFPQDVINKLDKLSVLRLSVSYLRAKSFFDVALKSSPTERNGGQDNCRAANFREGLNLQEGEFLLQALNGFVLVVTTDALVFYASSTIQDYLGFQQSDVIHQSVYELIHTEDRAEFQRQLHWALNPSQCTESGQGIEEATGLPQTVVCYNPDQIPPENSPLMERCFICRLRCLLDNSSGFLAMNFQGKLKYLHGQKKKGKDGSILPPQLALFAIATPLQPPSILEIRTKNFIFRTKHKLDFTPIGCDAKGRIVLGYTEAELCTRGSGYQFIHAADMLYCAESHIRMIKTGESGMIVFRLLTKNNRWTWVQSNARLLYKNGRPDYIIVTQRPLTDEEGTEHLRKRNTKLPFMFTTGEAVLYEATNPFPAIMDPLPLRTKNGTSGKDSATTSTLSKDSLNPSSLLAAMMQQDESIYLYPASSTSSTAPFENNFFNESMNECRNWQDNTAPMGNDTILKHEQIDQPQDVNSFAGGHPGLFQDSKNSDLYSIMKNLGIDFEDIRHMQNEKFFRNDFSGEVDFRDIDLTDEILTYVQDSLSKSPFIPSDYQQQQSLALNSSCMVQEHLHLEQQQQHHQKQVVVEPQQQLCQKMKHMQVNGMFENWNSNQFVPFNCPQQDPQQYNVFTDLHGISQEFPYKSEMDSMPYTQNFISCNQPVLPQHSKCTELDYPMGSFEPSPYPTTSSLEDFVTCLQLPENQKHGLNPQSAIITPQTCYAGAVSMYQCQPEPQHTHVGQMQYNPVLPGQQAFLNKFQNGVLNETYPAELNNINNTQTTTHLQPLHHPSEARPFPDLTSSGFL

For `CC(=O)Nc1ccc(C(=O)O)cc1`, the Potency result in assay [1], in assay [2], in assay [3], in assay [5], in [6] and in assay [7] was “inactive” each time. Moreover, in [8], the Potency entry is “inactive”. Also, the result in assay [4] and in [9] was inactive.

Turning to `C=C1C2CCC(C2)C1(C)C` (stereo not given), the Potency result in assay [1], in assay [2], in assay [3], in [5], in assay [6] and in [7] was “inactive” each time. In addition, the Potency entry in [8] and in [10] was “inactive” each time. The outcome in assay [4] and in assay [9] was inactive.

As for `CC1CC(OC(=O)c2ccccc2O)CC(C)(C)C1` (stereo not given), the Potency result in assay [1], in [2], in [3], in assay [5], in [6] and in [7] was “inactive” in each case. Also, the Potency entry in [8] is “inactive”. Moreover, in assay [4], the outcome was inactive.

In the case of `CC1(C)CC(N=C=O)CC(C)(CN=C=O)C1` (stereo not given), the Potency result in assay [1], in assay [2], in assay [3], in assay [5], in assay [6] and in assay [7] was “inactive” each time. Also, the Potency result in assay [8] and in [10] was “inactive” each time. Moreover, the compound was called inactive in [4] and in assay [9].

Regarding `NCc1cccc(CN)c1`, the Potency entry in assay [1], in assay [2], in [3], in assay [5], in assay [6] and in assay [7] was “inactive” throughout. For the same compound, the Potency entry in assay [8] and in assay [10] was “inactive” in each case. The compound was called inactive in assay [4] and in assay [9].

For the compound `CCCCOCCO`, the Potency result in assay [1], in [2], in assay [3], in assay [5], in assay [6] and in assay [7] was “inactive” throughout. The Potency entry in assay [8] and in assay [10] was “inactive” in each case. Besides, the result in assay [4] and in [9] was inactive.

Regarding `O=C1CCCCC1`, the Potency result in assay [1], in assay [2], in assay [3], in assay [5], in assay [6] and in [7] was “inactive” in each case. Moreover, the Potency entry in assay [8] and in assay [10] was “inactive” throughout. The outcome in assay [4] and in assay [9] was inactive.

For `C=C(C)C(=O)OCCC[Si](OC)(OC)OC`, the Potency entry in assay [1], in [2], in [3], in assay [5], in assay [6] and in assay [7] was “inactive” each time. Also, the Potency entry in assay [8] and in [10] was “inactive” in each case. Besides, the call in assay [4] and in assay [9] was inactive.

Take `C=C(C)C(=O)OCCCCCCCCCCCC`: the Potency entry in [1], in assay [2], in assay [3], in [5], in assay [6] and in [7] was “inactive” in each case. Also, the Potency result in [8] and in assay [10] was “inactive” throughout. The outcome in assay [4] and in assay [9] was inactive.

For the compound `Cn1c([N+](=O)[O-])cnc1COC(N)=O`, the Potency result in assay [1], in assay [2], in assay [3], in assay [5], in assay [6] and in assay [7] was “inactive” in each case. Moreover, the Potency entry in assay [8] and in [10] was “inactive” in each case. In addition, the outcome in assay [4] and in assay [9] was inactive.

Take `O=C(Cl)c1c(Cl)c(Cl)c(C(=O)Cl)c(Cl)c1Cl`: the Potency result in assay [1], in assay [2], in [3], in assay [5], in assay [6] and in [7] was “inactive” each time. Besides, the Potency result in assay [8] and in [10] was “inactive” throughout. In addition, the call in assay [4] and in assay [9] was inactive.

For `Cc1cc(=O)[nH]c(C(C)C)n1`, the Potency result in assay [1], in [2], in assay [3], in assay [5], in assay [6] and in assay [7] was “inactive” each time. For the same compound, the Potency entry in assay [8] was “inactive”. The outcome in assay [4] and in assay [9] was inactive.

`Clc1ccc(Cl)c(Cl)c1Cl`: the Potency result in [1], in assay [2], in assay [3], in assay [5], in assay [6] and in [7] was “inactive” throughout. Also, the Potency result in assay [8] and in assay [10] was “inactive” in each case. For the same compound, the result in [4] and in assay [9] was inactive.

Consider `O=Nc1ccc(O)cc1`, for which the Potency result in [1], in assay [3], in assay [5], in assay [6], in assay [7] and in [8] was “inactive” each time. Further, the Potency entry in assay [10] was “inactive”. Moreover, the Potency in assay [2] was 53.2 µM (active) and inactive. Besides, the call in [4] and in assay [9] was inactive.

As to `CCc1ccccc1O`, the Potency result in assay [1], in assay [2], in [3], in assay [5], in [6] and in assay [7] was “inactive” in each case. Also, the Potency entry in assay [8] was “inactive”. The call in [4] and in assay [9] was inactive.

Consider `CC(C)(N=C=O)c1cccc(C(C)(C)N=C=O)c1`, for which the Potency result in assay [1], in assay [2], in assay [3], in assay [5], in assay [6] and in assay [7] was “inactive” in each case. For the same compound, the Potency result in [8] and in assay [10] was “inactive” throughout. Further, the call in assay [4] and in assay [9] was inactive.
